33 molecules from PubChem BioAssay AID1345085 (National Center for Advancing Translational Sciences (NCATS), 2018) can be followed below.

Molecules are shown by their SMILES. Records with an inconclusive call do not appear. A number with no mark means an inactive call. Calls of active or inactive are those of the source. Calls follow the shape of the dose curve; as a rule, active = well fitted cell-killing curve with a large enough effect; inconclusive = small, poorly fitted or top-dose-only effect, or effect the other way; inactive = no such curve, though single readings can be large or run the other way.
% is scaled to controls: 0 for no effect and ±100 for the full control effect; potency is read from the fitted curve at half-maximal effect.

The test concerns JEG-3. Briefly: Confirmatory qHTS for gynecologic anti-cancer compounds from libraries of approved drugs and bioactive compounds. Also: nearly all actives have a fitted effect of over 55% in size. To be noted: gynecologic cancer cell panel viability, ATPlite luminescence, 48 h; series mostly up to 57.6 µM; activity change, negative = viability loss: at the top concentration. Put shortly: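 Viability is measured as ATP-dependent luciferase light using ATPlite, read 15 min after reagent addition at room temperature. Compounds, in DMSO, span 57.5 uM down to 0.977 nM over 11 threefold steps for 48 h.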
A general note: qHTS replaces the single test concentration by a dilution series.
Regarding `CCCc1nn(C)c2c(=O)[nH]c(-c3cc(S(=O)(=O)N4CCN(C)CC4)ccc3OCC)nc12`, the “activity change, negative = viability loss” value is 16.3%.

Regarding `Cc1cnc(CNC(=O)c2c(=O)c3ccc(N4CCCN(C)CC4)nc3n3c2sc2ccccc23)cn1`, the activity change, negative = viability loss was -17.5% [at 10.6 µM].

With `CCCCc1oc2ccccc2c1C(=O)c1cc(I)c(OCCN(CC)CC)c(I)c1`, the Potency was 70.8 µM (active).

In the case of `Cc1cncc2cccc(S(=O)(=O)N3CCCN(C(=O)CN)C[C@@H]3C)c12`, the “activity change, negative = viability loss” value was -6.44%.

With `C=CC(=O)Nc1cc2c(Nc3ccc(F)c(Cl)c3)ncnc2cc1OCCCN1CCOCC1`, the Potency was 27.3 µM (active).

As for `O=C(/C=C/c1cccc(S(=O)(=O)Nc2ccccc2)c1)NO`, the Potency is 1.19 µM (active).

Turning to `CCN(CC)CCCC(C)Nc1c2ccc(Cl)cc2nc2ccc(OC)cc12` (stereo not drawn), the Potency is 43.2 µM (active).

As to `CC(=O)Nc1cccc(-n2c(=O)n(C3CC3)c(=O)c3c(Nc4ccc(I)cc4F)n(C)c(=O)c(C)c32)c1`, the “activity change, negative = viability loss” value was -11%.

Regarding `Cc1cc(Nc2nc(N[C@@H](C)c3ccc(F)cc3)c(C#N)cc2F)n[nH]1`, the Potency is 19.3 µM (active).

Consider `CN(C)CC/C=C1\c2ccccc2COc2ccccc21`, for which the “activity change, negative = viability loss” value is -6.65%.

Consider `CC(=O)O[C@H]1C(=O)[C@@]2(C)[C@H]([C@H](OC(=O)c3ccccc3)[C@]3(O)C[C@H](OC(=O)[C@H](O)[C@@H](NC(=O)c4ccccc4)c4ccccc4)C(C)=C1C3(C)C)[C@]1(OC(C)=O)CO[C@@H]1C[C@@H]2O`, for which the Potency is 0.0259 µM (active).

As to `Cn1cc(-c2[nH]c3cc(NC(=O)[C@H](N)C4CCCCC4)cc4c3c2C=NNC4=O)cn1`, the Potency was 7.69 µM (active).

In the case of `Cc1cc(Nc2nc(N[C@@H](C)c3ncc(F)cn3)ncc2Cl)n[nH]1`, the “activity change, negative = viability loss” value is 4.7%.

For `COc1ccc(-c2nc3ccc(C4=NNC(=O)CC4C)cc3[nH]2)cc1` (stereo not drawn), the Potency is 21.7 µM (active).

Regarding `CC(C)CC(=O)Nc1n[nH]c2c1CN(C(=O)C1CCN(C)CC1)C2(C)C`, the Potency was 1.09 µM (active).

Consider `CN(C)C(CCOc1cccc2ccccc12)c1ccccc1` (stereo not drawn), for which the “activity change, negative = viability loss” value is -13.9%.

On to `Nc1ncn([C@@H]2O[C@H](CO)[C@@H](O)[C@H]2O)c(=O)n1`, for which the “activity change, negative = viability loss” value was -6.25%.

In the case of `CO[C@@]12[C@H](COC(N)=O)C3=C(C(=O)C(C)=C(N)C3=O)N1C[C@@H]1N[C@@H]12`, the “activity change, negative = viability loss” value was 5.97%.

Regarding `CC(C)C[C@H](NC(=O)[C@H](Cc1ccccc1)NC(=O)c1cnccn1)B(O)O`, the Potency is 0.217 µM (active).

Consider `COc1ccc(CCC(=O)c2c(O)cc(O[C@@H]3O[C@H](CO)[C@@H](O)[C@H](O)[C@H]3O[C@@H]3O[C@@H](C)[C@H](O)[C@@H](O)[C@H]3O)cc2O)cc1O`, for which the “activity change, negative = viability loss” value is 8.82%.

With `C[C@@H](Oc1cc(-c2cnn(C3CCNCC3)c2)cnc1N)c1c(Cl)ccc(F)c1Cl`, the Potency was 21.7 µM (active).

On to `O=C(NCC(O)CO)c1ccncc1Nc1ccc(I)cc1F` (stereo not drawn), for which the “activity change, negative = viability loss” value is -2.76%.

As to `CCCCc1oc2ccc(NS(C)(=O)=O)cc2c1C(=O)c1ccc(OCCCN(CCCC)CCCC)cc1`, the Potency is 27.3 µM (active).

For the molecule `CC(C)C[C@H](NC(=O)[C@H](CCc1ccccc1)NC(=O)CN1CCOCC1)C(=O)N[C@@H](Cc1ccccc1)C(=O)N[C@@H](CC(C)C)C(=O)[C@@]1(C)CO1`, the Potency is 17.2 µM (active).

In the case of `O=C(c1ccc(/C=C/c2n[nH]c3ccccc23)cc1)N1CCNCC1`, the Potency is 24.3 µM (active).

For the molecule `C=CC(=O)Nc1cccc(Oc2nc(Nc3ccc(N4CCN(C)CC4)cc3)ncc2Cl)c1`, the Potency was 24.3 µM (active).

In the case of `Cn1cnc2c(F)c(Nc3ccc(Br)cc3Cl)c(C(=O)NOCCO)cc21`, the “activity change, negative = viability loss” value was -22.5%.

As to `CNC1CCC(N(Cc2cccc(-c3ccncc3)c2)C(=O)c2sc3ccccc3c2Cl)CC1` (stereo not drawn), the Potency was 27.3 µM (active).

Regarding `CN1CCN(CCOc2cc(OC3CCOCC3)c3c(Nc4c(Cl)ccc5c4OCO5)ncnc3c2)CC1`, the “activity change, negative = viability loss” value is -25%.

Take `CC(C)Oc1ccc2c(=O)c(-c3ccccc3)coc2c1`: the Potency was 24.3 µM (active).

Take `COc1cc2c(Oc3ccc(-c4cnc(Nc5ccc(F)cc5)n(C)c4=O)cc3F)ccnc2cc1OCCCN1CCOCC1`: the “activity change, negative = viability loss” value is 1.07%.

Turning to `CC(=O)c1cnc2ccc(-c3cc(Cl)c(O)c(Cl)c3)nc2c1NC1CCC(CN(C)C)CC1` (stereo not drawn), the Potency was 0.627 µM (active).

`O=C(CCCCCCC(=O)Nc1ccccc1)NO`: the Potency was 2.43 µM (active).
